Screening results as filed in PubChem.
A selection: hits, their analogues and other compounds. The true share with any hit is near 5.7%.
AHR act = activators of human aryl hydrocarbon receptor; P35869; AHR-responsive luciferase reporter cells, luminescence; activation, % at 5 µM; 320,000 tested, 2.5% active; in the data active means activation above about 47%;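 further: 0% = vehicle wells and 100% = reference agonist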
DAX1 inh-1 = blocks DAX1 repression of SF-1 activated StAR promoter; AID 652010; inhibition, % at 6.8 µM; 370,000 tested, 1.1% active; HEK293T StAR-luciferase reporter, SF-1/DAX-1 repression relief;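 active means inhibition above the mean over all tested compounds plus 3 SD, cut at about 3.6% in these data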;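 further: 0% = DAX-1 cells with DMSO and 100% = cells lacking DAX-1 with DMSO; higher inhibition means more luminescence from relief of DAX-1 repression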
hcDAF-12 act = activates DAF-12 receptor from parasite H. contortus; HEK293 hcDAF-12 lit1-tk-luc reporter, luminescence; 0% DMSO, 100% Δ7-dafachronic acid; activation, % at 6.8 µM; 370,000 tested, 1.4% active;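 active means activation above the mean of all tested compounds plus 3 SD, cut at about 5.5% in these data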;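 further: 100% = response to 3 µM Δ7-dafachronic acid high control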
hgDAF-12 ag = hgDAF-12 agonism, primary luciferase screen; HEK293 GAL4-hgDAF12 UAS-luciferase reporter, agonist luminescence; normalized to butyrate control; activation, % at 6.8 µM; 370,000 tested, 1.8% active; AID 687014;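 active means activation above a cutoff set at the mean of all screened compounds plus 3 SD, cut at about 10% in these data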;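 further: 0% = DMSO wells and 100% = sodium butyrate wells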
ssDAF-12 act = activates DAF-12 receptor from parasite S. stercoralis; activation, % at 6.8 µM; 370,000 tested, 1% active; HEK293 ssDAF-12/GRIP1 lit1-tk-luc reporter, luminescence; % of 3 µM dafachronic acid response; AID 652126;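 active means activation above the mean over all tested compounds plus 3 SD, cut at about 0.9% in these data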;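 further: 0% = DMSO-only wells and 100% = 3 µM delta7-dafachronic acid wells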
DAX1 inh-2 = inhibitors of human orphan nuclear receptor DAX1 (NR0B1). P51843. HEK293 Gal4-DAX1 luciferase reporter, luminescence. inhibition, % at 6.75 µM. 340,000 tested, 0.99% active. AID 504766;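 active means inhibition above the mean over all tested compounds plus 3 SD, cut at about 4.2% in these data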;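 further: 0% = DAX1-transfected cells with DMSO and 100% = empty-vector control cells with DMSO; inhibition shows as a rise in luminescence from relieved DAX1 repression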
Target sequence (P51843 207-470 limits assumed): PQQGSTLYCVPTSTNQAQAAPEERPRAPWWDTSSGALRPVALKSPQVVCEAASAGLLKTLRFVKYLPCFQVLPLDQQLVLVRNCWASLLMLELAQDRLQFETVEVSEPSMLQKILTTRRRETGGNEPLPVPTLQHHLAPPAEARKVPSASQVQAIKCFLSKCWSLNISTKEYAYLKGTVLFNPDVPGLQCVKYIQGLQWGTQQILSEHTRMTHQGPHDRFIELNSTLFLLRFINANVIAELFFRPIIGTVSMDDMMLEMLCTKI
DAX1 inh confirm = confirmation of human DAX1 (NR0B1) inhibitors; shares compounds with DAX1 inh-1; HEK293T StAR-promoter luciferase reporter, SF-1/DAX-1 repression; inhibition, % at 6.8 µM; 2,400 tested, 87% active; AID 652134;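 active means inhibition above the average of every tested compound plus 3 SD, cut at about 3.8% in these data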;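 further: 0% = DAX-1 cells with DMSO and 100% = no DAX-1 control cells with DMSO; active compounds raise luminescence by relieving repression of the StAR reporter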
SF1 mutant ctr = nonselective inhibitor or artifact in SF-1 mutant DAX1 counter-screen; shares compounds with DAX1 inh-1; HEK293 StAR-luciferase, SF-1 AF2 mutant, luminescence; inhibition, % at 6.8 µM; 2,400 tested, 78% active; AID 652136;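 active means inhibition above the mean of all tested compounds plus 3 SD, cut at about 3% in these data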;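 further: 0% = DAX-1 transfected cells with DMSO and 100% = cells without DAX-1 with DMSO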
* = called active by the depositor; x = no result shown.

SMILES	AHR act	DAX1 inh-1	hcDAF-12 act	hgDAF-12 ag	ssDAF-12 act	DAX1 inh-2	DAX1 inh confirm	SF1 mutant ctr
COc1ccc(NC(=O)c2cc3ccccc3cc2OC)cc1OC	4.6	-0.8	-0.5	0.3	-0.7	1.3	x	x
CS(=O)(=O)Nc1ccc2c(c1)ncn2CCc1ccccc1	2.5	-0.2	0.5	-0.7	-0.9	0.6	x	x
COC(=O)c1ccccc1NC(=O)N1CCc2ccc(NC(=O)c3ccccn3)cc2C1	40.8	5.1*	0.8	6.9	-0.1	0.9	-3.5	-3.4
CC1CCC2C(=O)N(c3cc(Cl)ccc3OC(=O)c3ccco3)C(=O)C2C1 (centres undefined)	x	-0.2	0.7	-0.8	-1.1	1.5	x	x
COc1cc(C)ccc1OCc1cc(C(=O)N2CCCCCCC2)no1	25.5	4.6*	1.7	9.0	0.6	1.1	5.4*	3.5*
Cc1cc(C)n(-c2ccc(OCC(=O)O)nn2)n1	-3.6	0.9	-0.2	2.2	-1.4	0.6	x	x
Cc1cc(C(=O)COC(=O)Cc2c(F)cccc2Cl)c(C)n1C	x	5.0*	4.9	10.0	-0.2	2.5	5.8*	3.2*
C/C(=N\NC(=O)c1ccccn1)C12CC3CC(CC(C3)C1)C2	4.8	5.8*	3.8	12.7*	0.0	0.9	5.6*	3.3*
Cc1ccc(C2=NNC(c3cccc(F)c3)S2)cc1 (centres undefined)	4.0	9.5*	13.8*	17.4*	1.6*	-1.8	11.4*	5.2*
NC(=O)C1CCCN(C(=O)c2ccc(-c3cccc(Cl)c3Cl)o2)C1 (centres undefined)	x	5.6*	2.5	10.1	0.0	0.2	9.2*	4.8*
CCOC(=O)c1c(C)[nH]c(C(=O)COC(=O)C2CC2)c1C	x	5.2*	0.6	6.5	-1.0	-0.3	3.3	0.1
Cc1ccsc1C(=O)NCCc1c[nH]c2ccccc12	9.8	4.6*	0.8	8.4	0.6	1.8	5.9*	2.9*
COc1ccc(Cl)cc1NC(=S)NC(=O)c1ccc2c(c1)OCO2	11.3	0.1	2.6	4.3	-0.5	-0.5	x	x
CCC1(C)Cc2c(sc3c2c(=O)n(C)c2nnc(SCc4ccc5c(c4)OCO5)n32)CO1 (centres undefined)	0.2	-0.7	-1.9	-1.5	-1.4	0.0	x	x
COc1ccc(C(=O)Nc2cccc(C(=O)N/N=C/c3ccc(OC)cc3OC)c2)cc1	35.7	-0.1	-0.7	5.3	-1.1	-2.7	x	x
Cc1cc(NC(=O)c2cccs2)ncc1NC(=O)c1cccc(F)c1	1.4	1.1	0.9	9.3	0.1	0.3	x	x
COc1ccc(-c2cc(C(=O)O)c3ccccc3n2)c(OC)c1	13.9	0.6	-0.3	-0.7	-0.7	-1.0	x	x
COc1ccc(C(CNC(=O)c2cccc(NC(=O)c3cccs3)c2)N2CCCC2)cc1 (centres undefined)	5.6	4.5*	1.1	1.7	-0.7	0.9	6.4*	3.7*
COC(=O)c1sc2ncn(CC(=O)NCCc3ccc(OC)c(OC)c3)c(=O)c2c1C	1.1	-0.4	0.1	0.0	-1.7	-0.8	x	x
CCc1ccc2oc(C(=O)Nc3nonc3C)c(C)c2c1	-5.7	12.0*	4.0	10.8*	0.2	0.6	7.8*	3.6*
Cc1ccc(C(=O)NC2CCc3ccccc3C2=O)cc1 (centres undefined)	14.8	5.5*	3.3	13.2*	-0.7	2.3	4.6*	3.3*
COc1cccc(NC(=O)[C@H](NC(=O)[C@@H]2Cc3ccccc3CN2)c2ccccc2)c1	7.9	4.9*	2.5	6.2	-0.4	-0.1	4.1*	2.8
CC(=O)c1ccc(NC(=O)CSc2nc(N)c3cc4c(nc3n2)CCCC4)cc1	7.4	-0.4	1.2	4.5	-1.6	-0.9	x	x
CCc1ccc(C2=NN(C(=O)OC)C(O)(C(F)(F)F)C2)cc1 (centres undefined)	-0.2	6.6*	6.0*	9.2	1.0*	-2.3	11.8*	5.4*
COc1cccc(OCc2cc(C(=O)N(C)Cc3nccn3C)no2)c1	10.3	5.4*	0.1	7.8	0.1	0.9	6.8*	4.6*
SMILES	AHR act	DAX1 inh-1	hcDAF-12 act	hgDAF-12 ag	ssDAF-12 act	DAX1 inh-2	DAX1 inh confirm	SF1 mutant ctr
O=C1c2ccccc2C(=O)N1CCOc1ccccc1Br	-3.9	4.8*	0.8	6.0	0.8	1.5	4.3*	1.0
Cc1ccc(NC(=O)NCCN2C(=O)C3C4C=CC(C4)C3C2=O)cc1 (centres undefined)	9.3	5.1*	6.5*	10.1	-0.8	5.8*	13.4*	6.1*
O=C(Nc1nnc(SCc2ccccc2F)s1)C1=COCCO1	3.4	5.8*	3.4	4.0	-0.2	0.4	6.4*	1.9
Cc1cc(NC(=O)CSc2nnc(-c3cccc(F)c3)n2N)no1	5.8	5.2*	-1.2	-1.7	-1.1	0.1	2.3	1.7
O=c1oc2ccccc2c(Nc2ccccc2O)c1[N+](=O)[O-]	10.9	-0.3	1.1	-0.5	-1.1	-0.1	x	x
COc1ccc(C(=O)C[n+]2cn(C(F)F)c3ccccc32)c(F)c1	17.4	7.3*	2.6	8.9	-0.4	0.9	2.4	3.9*
Cc1ccc(C(=O)N2c3ccccc3CC2C)o1 (centres undefined)	4.0	5.4*	3.0	12.5*	-0.4	0.9	7.5*	6.5*
CCCc1c(C)c2ccc(OCC(C)=O)cc2oc1=O	-6.3	-1.0	1.4	6.5	-0.1	1.3	x	x
Cc1ncc(CO)c(/C=N/NC(=S)Nc2ccc(F)cc2)c1O	17.9	-0.3	1.3	0.3	-0.1	0.9	x	x
Cc1nc2cc(NC(=O)N3c4ccccc4CC3C)ccc2o1 (centres undefined)	39.1	5.2*	6.0*	6.2	1.2*	2.1	6.8*	4.1*
O=C(Nc1ccc2c(c1)nc1n2CCSC1)c1ccccc1	-11.9	5.9*	2.3	11.6*	0.0	-0.9	12.6*	8.6*
CCc1noc(C)c1C(=O)NCCc1ccccc1	6.7	5.3*	4.1	5.9	-0.1	0.2	6.1*	4.8*
COC(=O)C1=CC(C(=O)c2cccs2)=NN(c2ccc(OC)cc2)C1C(=O)OC (centres undefined)	1.1	-0.7	-1.7	0.5	-1.3	0.3	x	x
COC(=O)CNC(=S)NC(=O)c1ccc(C(C)(C)C)cc1	0.9	-0.4	-1.4	1.6	-1.0	-0.1	x	x
Cc1ccnc(NC(=O)c2ccc(C(=O)c3ccccc3)cc2)c1	5.1	9.1*	3.5	9.1	-0.6	-2.8	11.1*	3.2*
